Laboratory results taken from PubChem BioAssay (NCATS).
Inconclusive results are not listed. Activity calls are given as the source filed them. Calls come from the whole dose curve; as a rule, active = well fitted curve in the direction sought with a large enough effect; inconclusive = small, poorly fitted or top-dose-only effect, or another doubt; inactive = no such curve, though single readings can be large; an effect the other way counts as inactive or inconclusive.

Key:
[1] = G06 Cancer Cell Toxicity qHTS against the NCATS CANVASS Library (AID 1347368); note: series mostly up to about 46 µM; nearly all actives have a fitted effect of over 60% in size
Procedure, shortened: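 G06 dog glioma cells seeded at 500 cells/well were exposed to compounds (11-point qHTS series) for 72 hr at 37C, 5% CO2; viability read as ATP content by CellTiterGlo luminescence.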

[2] = MCF7 Cancer Cell Toxicity qHTS against the NCATS CANVASS Library (AID 1347369)
Procedure, shortened: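 MCF7, 500 cells/well; cpds 11-pt qHTS; 72 hr, 37C/5% CO2; CellTiterGlo ATP luminescence.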

[3] = qHTS for ATAD5 Antagonist screened against the NCATS CANVASS Library (AID 1347370);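 note: HEK293T cells carrying an ATAD5 luciferase reporter co-treated with 10 µM 5-fluorouridine; series mostly up to about 46 µM; nearly all actives have a fitted effect of over 65% in size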
Procedure, shortened: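 HEK293T cells with a stably integrated ATAD5-controlled luciferase reporter were exposed to compounds (11-pt) alongside 10 uM 5-fluorouridine as ATAD5 stabilizer for 16hr at 37C. Viability was read by CellTiter-Fluor fluorescence, then ATAD5 by luminescence.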

[4] = J3T Cancer Cell Toxicity qHTS against the NCATS CANVASS Library (AID 1347371);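 note: J3T is a canine glioma cancer cell line seeded at 500 cells per well; series mostly up to about 46 µM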
Procedure, shortened: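 J3T dog glioma cells (500 cells/well) were exposed to compounds in an 11-point series for 72 hr at 37C, 5% CO2. Cytotoxicity was read as ATP content by CellTiterGlo luminescence.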

[5] = molecular target: Nuclear receptor subfamily 1 group I member 3 (Homo sapiens) (UniProt Q14994); assay: qHTS for Constitutive Androstane Receptor (CAR) Antagonist screened against the NCATS CANVASS Library (AID 1347372);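 note: cells stimulated with 50 nM CITCO agonist so inhibition reflects antagonism; series mostly up to about 46 µM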
Sequence of Nuclear receptor subfamily 1 group I member 3 (Homo sapiens) (Q14994 whole entry, looked up): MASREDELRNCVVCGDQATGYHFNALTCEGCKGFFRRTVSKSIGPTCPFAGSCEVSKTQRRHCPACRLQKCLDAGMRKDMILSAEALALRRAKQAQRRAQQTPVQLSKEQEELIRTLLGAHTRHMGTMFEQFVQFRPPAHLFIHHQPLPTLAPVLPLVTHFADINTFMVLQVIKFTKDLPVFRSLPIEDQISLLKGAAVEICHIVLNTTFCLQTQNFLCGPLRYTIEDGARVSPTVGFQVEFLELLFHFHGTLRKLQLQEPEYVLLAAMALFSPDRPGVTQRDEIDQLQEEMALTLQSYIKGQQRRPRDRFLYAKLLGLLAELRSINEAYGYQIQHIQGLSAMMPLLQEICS
Procedure, shortened: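 HepG2-CYP2B6-hCAR double-stable cells plated, 4hr attach; cpd pin-transferred; CITCO 50 nM final; 24hr 37C/5% CO2; CellTiter-Fluor 1hr (fluorescence), then ONE-Glo luminescence.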

[6] = molecular target: Nuclear receptor subfamily 1 group I member 3 (Homo sapiens) (UniProt Q14994); assay: qHTS for Constitutive Androstane Receptor (CAR) Agonist screened against the NCATS CANVASS Library (AID 1347373);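 note: every well also contained 1.5 µM PK11195 alongside the test compound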
Procedure, shortened: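 HepG2 cells stably expressing hCAR and a CYP2B6-2.2kb luciferase reporter were treated for 24hr at 37C with compounds (11-point qHTS) in the presence of 1.5uM PK11195. Reporter activation was read by ONE-Glo luminescence.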

[7] = qHTS for Hypoxia signaling pathway (HIF-1) antagonists against the NCATS CANVASS Library (AID 1347374);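 note: HRE-bla ME-180 cells stimulated with cobalt chloride to stabilize HIF-1alpha; series mostly up to about 38 µM; nearly all actives have a fitted effect of over 60% in size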
Procedure, shortened: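 HRE-bla ME-180 cells (2,000/well, 0.5% dialyzed FBS) were pre-incubated 5 h, then given an 11-point compound series plus CoCl2 (60 uM solution as added) for 17 h at 37C. CCF4 β-lactamase read (ex 405, em 460/530 nm) after 2 h at RT.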

[8] = qHTS for Hypoxia signaling pathway (HIF-1) agonists against the NCATS CANVASS Library (AID 1347375)
Procedure, shortened: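 HRE-bla ME-180 cells (beta-lactamase reporter under hypoxia responsive element) in 0.5% dialyzed FBS medium, 5 h at 37C, then compound 17 h, 11-point qHTS series. CCF4-AM FRET substrate 2 h RT; 460/530 nm emission read.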

[9] = 10-beta competent E. coli microbial cell viability qHTS against the NCATS CANVASS Library (AID 1347376); note: series mostly up to about 46 µM
Procedure, shortened: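 10-beta competent E. coli (0.9 OD culture diluted to 0.2 OD) exposed to compounds in an 11-point qHTS series, incubated overnight at 37C, 5% CO2. Viability read as ATP by BacTiter-Glo luminescence after 20 min at room temperature.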

[10] = DH5-alpha competent E. coli microbial cell viability qHTS against the NCATS CANVASS Library (AID 1347377); conditions: outcome: dose series up to 46.1 µM unless noted
Procedure, shortened: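 DH5-alpha E. coli suspension (0.9 OD culture diluted to 0.2 OD) exposed to compounds in an 11-point series, overnight at 37C, 5% CO2. Viability read as ATP by BacTiter-Glo luminescence after 20 min at room temperature.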

[11] = qHTS for H2AX Agonists against the NCATS CANVASS Library (AID 1347378)
Procedure, shortened: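 CHO-K1 cells were plated overnight at 37C, then exposed to compounds (concentration series, 0.76% DMSO final) for 3 hr at 37C. Lysates received Eu-cryptate anti-pH2AX (S139) and d2 anti-H2AX antibodies; after 24 hr at room temperature, TR-FRET 665/620 nm ratio was read.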

[12] = qHTS for Inflammasome Signaling Inhibitors: IL-1-beta AlphaLISA screen against the NCATS CANVASS Library (AID 1347379);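 note: human THP-1 cells primed with LPS then triggered with ATP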
Procedure, shortened: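 Human THP-1 cells were pretreated 1 hr at 37 °C with compounds (up to 57.5 uM final), then stimulated with LPS (250 ng/mL final) and ATP (1.25 mM final). Secreted IL-1B was read by AlphaLISA after 16 hr.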

[13] = qHTS for Antimalaria activity screened against the NCATS CANVASS Library (AID 1347380);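 note: Plasmodium falciparum strain Dd2 asexual parasites grown in red blood cells; series mostly up to about 29 µM; nearly all actives have a fitted effect of over 40% in size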
Procedure, shortened: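 P. falciparum Dd2-infected RBCs (2.5% hematocrit final, 0.3% parasitemia) in Albumax II RPMI were exposed to compounds in an 11-point qHTS series for 72 h at 37C under 5% O2/5% CO2, then lysed with SYBR Green.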

[14] = Inflammasome Signaling qHTS Counterscreen: IL-1-beta AlphaLISA counterscreen against the NCATS CANVASS Library (AID 1347381);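 note: cell-free check with purified IL-1β in medium and no THP-1 cells; series mostly up to about 57 µM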
Procedure, shortened: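 To flag interference with the AlphaLISA read-out, a known amount of purified IL-1-beta (4 pg) replaced cell supernatant. Detection used anti-IL-1-beta acceptor beads, biotinylated antibody and streptavidin donor beads at room temperature.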

[15] = qHTS for Activators of p53 Stress Response Pathway screened against the NCATS CANVASS Library (AID 1347388)
Procedure, shortened: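 Beta-lactamase reporter driven by p53 response elements in HCT-116 cells, read as the 460 nm/530 nm emission ratio after CCF4 loading, following 16 h of exposure to an 11-point series. Cell viability was measured in the same wells by CellTiter-Glo luminescence.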

[16] = qHTS assay for small molecule disruptors of mitochondrial membrane potential screened against the NCATS CANVASS Library (AID 1347389); note: series mostly up to about 46 µM; nearly all actives have a fitted effect of over 60% in size
Procedure, shortened: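 HepG2 cells (2,000/well) were plated overnight at 37C, exposed to compound for 1 hr at 37C/5% CO2, then loaded with Mito-MPS dye for 30 min. Depolarization was read as a drop in red (590 nm) to green (535 nm) fluorescence ratio.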

[17] = Secretion counterscreen for inhibitors of the SERCaMP assay screened against the NCATS CANVASS Library (AID 1347390);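 note: light from luciferase secreted into medium read as a measure of general secretion; series mostly up to about 77 µM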
Procedure, shortened: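 SH-SY5Y cells expressing constitutively secreted GLuc, 1000 cells/well, attached 4 h at 37C, then exposed to compounds (0.001 - 77 uM, 11-pnt series) for 20 h. Coelenterazine added; luminescence read to flag secretory-pathway interferers.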

[18] = qHTS for activators of Nrf2/ARE signaling pathway screened against the NCATS CANVASS Library (AID 1347391); note: nearly all actives have a fitted effect of over 60% in size
Procedure, shortened: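 ARE-bla HepG2 beta-lactamase reporter cells, 2000 cells/well, were preincubated 5 h, then exposed to compounds (11-point series) for 16 h at 37C. CCF4 fluorescence (ex 405, em 460/530 nm) after 2 h at room temperature.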

[19] = qHTS for activators of dead-cell proteases activity screened against the NCATS CANVASS Library (AID 1347392);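 note: luminescence from protease leaking out of membrane-damaged cells cleaving impermeant substrate; rising signal means more cytotoxicity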
Procedure, shortened: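 Compounds are pin-transferred onto attached HepG2 cells, giving 11 final concentrations. After 5 h at 37C, AAF-aminoluciferin reagent is added and luminescence is recorded at room temperature.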

[20] = qHTS for inhibitors of ER calcium dysfunction: SERCaMP assay screened against the NCATS CANVASS Library (AID 1347393);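 note: series mostly up to about 77 µM; lower secreted reporter signal means inhibitor of ER calcium depletion; nearly all actives have a fitted effect of over 40% in size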
Procedure, shortened: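 Thapsigargin-induced ER calcium depletion drives GLuc-SERCaMP secretion from SH-SY5Y cells; compounds given 16 h beforehand were scored by lowered coelenterazine luminescence after 4 h challenge.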

[21] = Vero-766 cells viability qHTS against the NCATS CANVASS Library: Counterscreen for Zika virus inhibition assay (AID 1347394)
Procedure, shortened: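 Uninfected Vero 766 (African green monkey) cells, 1000/well, attached overnight, then exposed 72 h at 37C to compounds (11-point qHTS). Viability read by CellTiter-Glo luminescence; media-only wells served as 100% inhibition.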

[22] = qHTS for inhibitors of Wild type Zika virus screened against the NCATS CANVASS Library (AID 1347396);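 note: ATP luminescence of surviving cells so rescue from viral cell killing; series mostly up to about 46 µM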
Procedure, shortened: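 Using ATP-based luminescence (CellTiter Glo), this screen scores rescue of Vero 766 cells from wild-type Zika killing at 72 h post-infection. Compounds are tested in a concentration series.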

[23] = Viability qHTS for inhibitors of the SERCaMP assay screened against the NCATS CANVASS Library (AID 1347400); note: series mostly up to about 92 µM; nearly all actives have a fitted effect of over 70% in size
Procedure, shortened: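 SH-SY5Y-GLuc SERCaMP MJH297-derived cells (1000 cells/well) were pre-incubated 4 h at 37C, then exposed to compounds for 48 h. Viability was read as CellTiter-Glo luminescence; bortezomib served as positive control.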

[24] = Redox Reaction Profiling qHTS: Assay Interference Panel against the NCATS CANVASS Library (AID 1347401)
Procedure, shortened: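 Cell-free redox surrogate: 5 uM resazurin + 200 uM DTT, 50 mM HEPES pH 7.3/50 mM NaCl; cpds pinned, 11-pt qHTS; Ex525/Em598 read t0 and t=15 min, dark.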

Measured: Potency

CC1(C)CCC[C@]2(C)[C@@H]1CC[C@@]13C[C@@H](CC[C@H]12)C(C)(O)C3 (some centres undefined)
inactive: [1] | [2] | [3] | [4] | [5] | [6] | [7] | [8] | [9] | [10] | [11] | [12] | [13] | [14] | [15] | [16] | [17] | [18] | [19] | [20] | [21] | [22] | [23] | [24]
